Reference: the supplement of paper PMC4466140

What was measured:
Assay in all cases: SPOT peptide array binding signal intensity (averaged, normalized) (arbitrary units (background-subtracted, floor 0; scale differs between SH3 domains)); higher = stronger binding of the SH3 domain to the peptide
[1] = target: AgAbp1
Procedure, shortened: (§1)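 Binding signal refers to normalized, background-subtracted spot intensity averaged over replicates, expressed in arbitrary units that differ between domains. GST-fused SH3 domains from four yeast species were incubated at 10 μg/ml overnight at 4°C on cellulose membranes of synthetic 15-mer peptides with cysteines replaced by serines. Bound protein was detected with anti-GST antibody, an HRP anti-mouse secondary and luminol, and quantified with Genespotter.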

[2] = target: AgBbc1
Procedure, shortened: as §1

[3] = target: AgBem1-D1
Procedure, shortened: as §1

[4] = target: AgBzz1-D1
Procedure, shortened: as §1

[5] = target: AgBzz1-D2
Procedure, shortened: as §1

[6] = target: AgCyk3
Procedure, shortened: as §1

[7] = target: AgFus1
Procedure, shortened: as §1

[8] = target: AgHof1
Procedure, shortened: as §1

[9] = target: AgHse1
Procedure, shortened: as §1

[10] = target: AgLsb1
Procedure, shortened: as §1

[11] = target: AgLsb4
Procedure, shortened: as §1

[12] = target: AgMyo5
Procedure, shortened: as §1

[13] = target: AgNbp2
Procedure, shortened: as §1

[14] = target: AgRvs167
Procedure, shortened: as §1

[15] = target: AgSho1
Procedure, shortened: as §1

[16] = target: AgSla1-D1-D2
Procedure, shortened: as §1

[17] = target: AgSla1-D3
Procedure, shortened: as §1

[18] = target: CaAbp1-D1
Procedure, shortened: as §1

[19] = target: CaAbp1-D2
Procedure, shortened: as §1

[20] = target: CaBbc1
Procedure, shortened: as §1

[21] = target: CaBem1-D1
Procedure, shortened: as §1

[22] = target: CaBzz1-D1
Procedure, shortened: as §1

[23] = target: CaBzz1-D2
Procedure, shortened: as §1

[24] = target: CaCyk3
Procedure, shortened: as §1

[25] = target: CaFus1
Procedure, shortened: as §1

[26] = target: CaHof1
Procedure, shortened: as §1

[27] = target: CaHse1
Procedure, shortened: as §1

[28] = target: CaLsb1
Procedure, shortened: as §1

[29] = target: CaLsb4
Procedure, shortened: as §1

[30] = target: CaMyo5
Procedure, shortened: as §1

[31] = target: CaNbp2
Procedure, shortened: as §1

[32] = target: CaRvs167
Procedure, shortened: as §1

[33] = target: CaRvs167-3
Procedure, shortened: as §1

[34] = target: CaSho1
Procedure, shortened: as §1

[35] = target: CaSla1-D1-D2
Procedure, shortened: as §1

[36] = target: CaSla1-D3
Procedure, shortened: as §1

[37] = target: ScAbp1
Procedure, shortened: as §1

[38] = target: ScBbc1
Procedure, shortened: as §1

[39] = target: ScBem1-D1
Procedure, shortened: as §1

[40] = target: ScBzz1-D1
Procedure, shortened: as §1

[41] = target: ScBzz1-D2
Procedure, shortened: as §1

[42] = target: ScCyk3
Procedure, shortened: as §1

[43] = target: ScFus1
Procedure, shortened: as §1

[44] = target: ScHof1
Procedure, shortened: as §1

[45] = target: ScHse1
Procedure, shortened: as §1

[46] = target: ScLsb1
Procedure, shortened: as §1

[47] = target: ScLsb2
Procedure, shortened: as §1

[48] = target: ScLsb3
Procedure, shortened: as §1

[49] = target: ScLsb4
Procedure, shortened: as §1

[50] = target: ScMyo3
Procedure, shortened: as §1

[51] = target: ScMyo5
Procedure, shortened: as §1

[52] = target: ScNbp2
Procedure, shortened: as §1

[53] = target: ScPex13
Procedure, shortened: as §1

[54] = target: ScRvs167
Procedure, shortened: as §1

[55] = target: ScSho1
Procedure, shortened: as §1

[56] = target: ScSla1-D1-D2
Procedure, shortened: as §1

[57] = target: ScSla1-D3
Procedure, shortened: as §1

[58] = target: SpAbp1-D1
Procedure, shortened: as §1

[59] = target: SpBbc1
Procedure, shortened: as §1

[60] = target: SpBzz1-D1
Procedure, shortened: as §1

[61] = target: SpBzz1-D2
Procedure, shortened: as §1

[62] = target: SpCyk3
Procedure, shortened: as §1

[63] = target: SpHof1
Procedure, shortened: as §1

[64] = target: SpHof1-2
Procedure, shortened: as §1

[65] = target: SpHof1-3
Procedure, shortened: as §1

[66] = target: SpHse1
Procedure, shortened: as §1

[67] = target: SpLsb1
Procedure, shortened: as §1

[68] = target: SpLsb4
Procedure, shortened: as §1

[69] = target: SpMyo1
Procedure, shortened: as §1

[70] = target: SpNbp2
Procedure, shortened: as §1

[71] = target: SpPex13
Procedure, shortened: as §1

[72] = target: SpRvs167
Procedure, shortened: as §1

[73] = target: SpSla1-D1-D2
Procedure, shortened: as §1

[74] = target: SpSla1-D3
Procedure, shortened: as §1

Measured: SPOT peptide array binding signal intensity

KTITLEVESSDTIDN
2.5: [33]
1.5: [14]
3: [11]
15: [43]
10.2: [57]
2: [16]
8: [40]
0.5: [1] | [28]
1: [37] | [44] | [59]
≤ 0: all other assays above
